# D1 potentiator = Potentiators of Human D1 Dopamine Receptor: qHTS; D(1A) dopamine receptor (Homo sapiens), P21728; HEK293 TREx D1 cells, calcium flux, dopamine EC20 potentiation; potentiation, % at 10 µM; 0.036% of 360,000 active; in the data active = potentiation above about 30%
# D1 ag = Allosteric Agonists of the Human D1 Dopamine Receptor: qHTS; D(1A) dopamine receptor (Homo sapiens), P21728; HEK293 T-REx D1 cells, calcium flux, agonist mode; activation, % at 2 µM; 1% of 360,000 active; in the data active = activation above about 30%
#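 Inducible HEK293 T-REx D1 cells, force-coupled to calcium signalling, were plated at 4000 cells/well with tetracycline and held overnight at 30 C. After no-wash calcium dye loading, compound-evoked calcium rise over 180 s flagged agonists.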
# D3 antag = qHTS of D3 Dopamine Receptor Antagonist: qHTS. D(3) dopamine receptor (Homo sapiens), P35462. D3R cells, DiscoveRx beta-arrestin luminescence, antagonist mode; stronger effect = lower value. max response, negative = inhibition, %. 2.5% of 360,000 active. AID 652054, 2013; in the data active = max response below about -50%; inconclusive = no clear call, values can overlap the other calls
# Target sequence (P35462 whole entry, looked up): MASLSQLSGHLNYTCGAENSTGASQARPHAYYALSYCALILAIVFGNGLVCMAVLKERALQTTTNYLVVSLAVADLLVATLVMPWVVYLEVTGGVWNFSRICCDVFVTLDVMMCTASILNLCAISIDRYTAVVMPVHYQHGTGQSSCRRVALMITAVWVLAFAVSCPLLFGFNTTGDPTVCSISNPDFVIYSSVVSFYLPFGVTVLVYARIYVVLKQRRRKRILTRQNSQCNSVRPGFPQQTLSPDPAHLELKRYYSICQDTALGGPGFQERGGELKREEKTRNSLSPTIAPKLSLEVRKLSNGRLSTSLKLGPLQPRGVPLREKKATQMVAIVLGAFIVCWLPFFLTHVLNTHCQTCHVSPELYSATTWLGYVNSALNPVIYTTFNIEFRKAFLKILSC
#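 Cells expressing the human receptor were seeded at 1500 cells/well, incubated overnight at 37 degrees C in 5% CO2, then exposed to library compounds with dopamine controls for 90 minutes at 37 degrees C before luminescent detection.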
# D1 antag = Antagonist of Human D 1 Dopamine Receptor: qHTS. D(1A) dopamine receptor (Homo sapiens), P21728. HEK293 TREx D1 cells, calcium flux, dopamine EC80; stronger effect = lower value. activity change, negative = inhibition, % at 10 µM. 3.2% of 360,000 active. AID 504652, 2011; in the data active = activity change below about -30%
#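 Inducible Hek293 Trex D1 cells (tetracycline, overnight, 30 C). Calcium dye 30–90 min RT. Antagonist mode: EC80 dopamine added after 180 s compound read.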
# D3 ag = qHTS of D3 Dopamine Receptor Agonist: qHTS. D3R DiscoveRx beta-arrestin cells, luminescence, 90 min. max activation, %. 0.58% of 410,000 active. D(3) dopamine receptor (Homo sapiens), P35462; in the data active = max activation above about 30%
#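 Agonist-mode cell screen: cells plated at 1500/well and incubated overnight at 37 °C, then exposed to library compounds for 90 min at 37 °C. Detection reagent was added for 30–60 min at room temperature, and luminescence was read.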
# Hits are given with their value; – = inactive; ? = inconclusive; · = no result given; ! = not active in a repeat. Only some compounds are listed: those with a hit (about 6% of all), similar ones and a draw of the others.
SMILES,D1 potentiator,D1 ag,D3 antag,D1 antag,D3 ag
O=C(Cc1nnc(-c2cc3ccccc3[nH]2)s1)Nc1cc(C(F)(F)F)ccc1Cl,–,–,·,-34.3!,·
Cc1ccccc1C(=O)NCc1ccc2c(c1)CCN2C(=O)c1ccc(F)cc1,–,–,·,–,–
CCC(C)C(NC(=O)c1ccccc1NC(=O)c1ccco1)C(=O)NNC(=O)c1ccc(OC)cc1 (centres undefined),–,–,–,-63,–
COc1ccc(S(=O)(=O)NCC(c2ccco2)S(=O)(=O)c2ccc(C)cc2)cc1C (centres undefined),–,–,·,·,–
COC(=O)c1ccc(NC(=O)Nc2nnc(N(C)C3CCCCC3)s2)cc1,–,–,·,-55,–
O=C(NCc1c(Cl)cccc1Cl)c1ccc2nnsc2c1,–,–,–,-44,–
OC(COCC1COc2ccccc2O1)CN1CCN(c2ccccc2F)CC1 (centres undefined),–,–,?,–,–
OC1c2cc(Cl)ccc2-c2c(Cl)cc(Cl)cc21 (centres undefined),·,·,–,·,–
Cc1cccc(OCc2nnc(SCC(=O)Nc3cccc(C(=O)N4CCOCC4)c3)n2C)c1C,–,–,–,-42,–
CC(=O)c1cccc(CN2CCN(Cc3ccc(F)cc3)C(CCO)C2)c1 (centres undefined),–,–,?,–,–
CC1CCc2nc(NC(=O)CN3CCN(c4ccccc4)CC3)sc2C1 (centres undefined),–,–,–,–,–
CN1CCN(C(=O)c2ccc(C3SCC(=O)N3Cc3ccco3)cc2)CC1 (centres undefined),–,–,-59,–,–
CC(C)CC1(C)NC(=O)N(CC(=O)Nc2cccc(S(=O)(=O)N(C)c3ccccc3)c2)C1=O (centres undefined),–,–,–,-38.7,–
CC(C)(C)OC(=O)C[C@@H]1C/C=C\C[C@@H](CC(=O)N(CCO)Cc2ccccc2)C(=O)N2CCC[C@@H]2COC1=O,·,·,–,·,35
CCc1cc(=O)oc2c(C)c3c(cc12)CN(CCc1ccccc1OC)CO3,–,–,·,–,–
O=C(NCCN1CCN(c2ccccc2)CC1)c1ccc(NC(=O)C2CCCO2)cc1 (centres undefined),–,–,–,–,69.6
Cc1cc(-c2ccc(C)c(S(=O)(=O)NCCCN3CCN(c4ccccc4)CC3)c2)on1,–,–,?,-77.3,–
C[C@@H]1C[C@H]2C3C[C@H](F)C4=CC(=O)C=CC4(C)[C@@]3(F)[C@@H](O)CC2(C)[C@@]1(O)C(=O)COC(=O)C(C)(C)C (some centres undefined),·,·,·,·,–
Cc1ccc(C)c(NC(=O)CSc2nncn3c2cc2sccc23)c1,–,–,·,–,–
CCN(CC)c1ccc(/C=N/N2CCN(Cc3ccccc3Cl)CC2)c(O)c1,–,–,–,–,–
Cc1ccc(C)c(Nc2c([N+](=O)[O-])ccc3nonc23)c1,–,108,–,–,–
Cc1ccc(C=Nc2ccccc2C(N)=O)cc1,–,60.3,–,-34.7,–
COc1ccc(Br)cc1CNC(=O)c1cc(=O)[nH]c2ccc(S(=O)(=O)N3CCCCC3C)cc12 (centres undefined),–,–,·,–,–
CCOC(=O)Nc1ccc2c(c1)N(C(=O)N1CCN(C)CC1)c1ccccc1S2,–,–,–,-64,–
CNS(=O)(=O)c1ccc(NC(=O)Nc2cccc(F)c2)cc1,–,–,–,-49.5,–
SMILES,D1 potentiator,D1 ag,D3 antag,D1 antag,D3 ag
Cn1c(SCC(=O)Nc2ccc(F)cc2)nc2c([nH]c3ccccc32)c1=O,–,–,–,–,–
COc1cc(NC(=O)CN2CCN(c3ccc(F)cc3)CC2)cc(OC)c1,–,–,·,–,–
O=S(=O)(Nc1ccon1)c1cc(Cl)ccc1Cl,–,–,–,–,–
CCOC(=O)c1cc(-c2ccc(OC)cc2)n(CCC(=O)NCCc2ccc(OCC)c(OCC)c2)c1C,–,–,·,–,–
O=S(=O)(c1ccc(OCC(O)CN2CCc3ccccc3C2)cc1)N1CCOCC1 (centres undefined),–,–,-57,–,–
CCOC(=O)c1cnc2ccc(OCC)cc2c1NCc1ccccc1,–,–,–,-32,48
CC(C)c1ccc(C2C3=C(CC(c4ccco4)CC3=O)Nc3nc(C(F)(F)F)nn32)cc1 (centres undefined),–,–,·,–,·
COc1ccc(S(=O)(=O)Nc2cccc3cccnc23)c([N+](=O)[O-])c1,–,–,·,–,·
Cc1ccc(C)c(NC(=O)Cn2cc(C(=O)C3CCCCC3)c3ccccc32)c1,–,–,·,–,–
CC1CCN(CCOc2ccc(OCc3ccccc3)cc2)CC1,–,33,–,-41,–
CN(C)c1nc(OCCOC(=O)c2ccccc2)nc(N(C)C)n1,–,31.1,–,–,–
CC(C)CCNC(=O)CN1C(=O)CSc2ccc(S(=O)(=O)N3CCC(C)CC3)cc21,–,–,·,–,–
COc1ccc(/C=C/C(=O)Nc2nc(-c3cccs3)ns2)cc1OC,–,–,·,–,36
CCn1c(=O)c2cc(C(=O)NCCCN3CCN(c4ccc(F)cc4)CC3)sc2c2ccccc21,–,–,·,–,–
CNc1c(C(=O)O)ccc2c1C(=O)c1ccccc1C2=O,–,–,-74,–,–
Cc1ccc2c(c1)COc1c3ccc(C(=O)N[C@@H](CO)C(C)C)cc3nn1-2,–,–,–,–,–
CN(C)c1cccc(C(=O)OCc2cc(=O)oc3cc(O)ccc23)c1,–,–,–,–,–
C#CCOCCOCCOCCNc1nc(N2CCN(C(=O)CCCCCCCCCCNC(=O)[C@H](CCCCN)n3cc(C)nn3)CC2)nc(N2CCN(C(=O)CCCCCCCCCCNC(=O)[C@@H]([C@H](C)CC)n3cc(CCCCCN)nn3)CC2)n1,40,–,·,–,·
Clc1cccc(Cl)c1CSc1nnc(-c2sccc2-n2cccc2)o1,–,50,–,–,–
CCOc1ccc(CCNC(=O)COC(=O)c2ccc(C)s2)cc1OCC,–,–,–,–,–
Cc1ccc(Cl)cc1N1CCN(C(=O)c2cccn2-c2nnc(N3CCCC3)s2)CC1,–,–,·,–,–
CC(CNC(=O)Cn1cnc2c(NCc3ccccc3)ncnc21)c1ccccc1 (centres undefined),·,·,–,·,45
N#C/C(=C\c1c[nH]c2ccccc12)C(N)=O,–,–,–,–,–
CCOCCCNC(=O)C(c1ccccc1)N(Cc1cccs1)C(=O)c1ccc(NC(C)=O)cc1 (centres undefined),–,–,·,–,–
CCOC(=O)c1cnc2ccc(OCC)cc2c1N1CCN(c2ccccc2F)CC1,–,–,·,–,–
SMILES,D1 potentiator,D1 ag,D3 antag,D1 antag,D3 ag
COc1cc(OC)c(NC(=O)c2nn(-c3ccc(C)cc3)c(=O)c3c2c2ccccc2n3C)cc1Cl,–,–,·,–,–
O=C1CCC(=O)N1CN(Cc1ccco1)CN1C(=O)CCC1=O,–,–,–,-77,–
COc1ccccc1NC(=O)CSc1ncc2c(n1)-c1ccccc1N(Cc1ccccc1C)S2(=O)=O,–,–,·,–,–
CN1/C(=C\C=C(/C#N)C(=O)Nc2ccc(Cl)cc2)C(C)(C)c2ccccc21,–,81,–,–,–
CNc1nc2c(c(=O)n(C)c(=O)n2C)n1CC(O)COc1ccc(OC)cc1 (centres undefined),–,–,·,–,–
CCn1c(CNC(=O)c2ccc(OC)cc2)nnc1SCC(=O)Nc1ccc(F)cc1,–,–,·,–,–
